Here are results for 33 compounds from PubChem BioAssay AID588342 (National Center for Advancing Translational Sciences (NCATS), 2011).

In all, about 360,000 compounds went through this assay and about 25,000 (6.9%) were called active. About 9% were inconclusive and are not listed. Calls come from the whole dose curve; as a rule, active = well fitted inhibition curve with a large enough effect; inconclusive = small, poorly fitted or top-dose-only effect; inactive = flat fitted curve, though single readings scatter. Many of the other results were omitted from the sample, so actives are more common in it than they were.
Potency is the fitted concentration of half-maximal effect.

Chain of Luciferin 4-monooxygenase (Photinus pyralis) (P08659 whole entry, looked up): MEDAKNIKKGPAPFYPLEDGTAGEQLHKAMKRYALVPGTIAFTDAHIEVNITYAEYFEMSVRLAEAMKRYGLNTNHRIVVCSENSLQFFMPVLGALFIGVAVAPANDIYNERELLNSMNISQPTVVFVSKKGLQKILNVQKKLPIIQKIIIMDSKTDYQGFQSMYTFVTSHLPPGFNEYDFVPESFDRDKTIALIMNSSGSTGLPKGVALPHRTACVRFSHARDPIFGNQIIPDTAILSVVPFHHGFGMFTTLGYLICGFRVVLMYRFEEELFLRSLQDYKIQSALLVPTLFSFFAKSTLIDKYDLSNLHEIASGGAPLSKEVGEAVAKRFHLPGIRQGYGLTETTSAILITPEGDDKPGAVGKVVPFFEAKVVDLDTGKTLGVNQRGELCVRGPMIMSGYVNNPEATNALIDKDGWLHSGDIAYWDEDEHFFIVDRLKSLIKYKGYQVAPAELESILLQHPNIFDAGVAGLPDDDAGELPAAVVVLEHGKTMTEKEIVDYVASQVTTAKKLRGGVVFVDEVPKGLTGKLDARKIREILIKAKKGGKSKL

The target in the assay is Luciferin 4-monooxygenase (Photinus pyralis) (UniProt P08659). Nature of the assay: qHTS profiling assay for firefly luciferase inhibitor/activator using purifed enzyme and Km concentrations of substrates (counterscreen for miR-21 project).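 For activity change, negative = inhibition: plate controls were vehicle for no effect and reference inhibitor for full effect.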 Note: nearly all actives have a fitted effect of over 55% in size. The conditions noted are these: purified FLuc, luminescence inhibition; series mostly up to 57.5 µM; activity change, negative = inhibition: at the top concentration. In outline:
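Purified P. pyralis luciferase, 10 nM final, with Km-level 10 uM D-luciferin and 10 uM ATP in 50 mM Tris acetate pH 7.5, 10 mM Mg acetate, 0.01% Tween-20, 0.05% BSA; 6-point qHTS titration about 60 µM downward; luminescence read.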
(qHTS replaces the single test concentration by a dilution series.)
Consider `CCOC(=O)c1c(NC(=O)CCl)sc(C(=O)N(CC)CC)c1C`, for which the “activity change, negative = inhibition” value was 4.64% (inactive). Turning to `CCc1noc(C)c1C(=O)N1CCN(S(=O)(=O)c2cccc(C(F)(F)F)c2)CC1`, the “activity change, negative = inhibition” value was 4.82% (inactive).

Take `CC(C)CCNC(=O)CC1C(=O)N(Cc2ccccc2)C(C)c2nc3ccccc3n21` (stereo not drawn): the “activity change, negative = inhibition” value is 6.94% (inactive). On the same count and under the same terms, the figure for `COCCn1c(SCC(=O)c2cc(C)ccc2C)nc2cc(C(=O)NC3CCCC3)ccc2c1=O` is -4.5% (inactive). The same measure, in the same setting: in the case of `Cc1ccc(C2c3[nH]c4ccccc4c3CCN2C(=O)c2cccc(C)c2)cc1` (stereo not drawn) it was -0.203% (inactive).

Turning to `CCOC(=O)c1ccccc1NC(=O)COC(=O)C(Cc1c[nH]c2ccccc12)NC(C)=O` (stereo not drawn), the “activity change, negative = inhibition” value is 6.1% (inactive). On the same count and under the same terms, in the case of `Cn1c2cc(B(O)O)sc2c2cnn(Cc3ccccc3F)c(=O)c21` it was -0.41% (inactive).

For the compound `Cc1ccc(CNC(=O)c2cccc3c2C(=O)c2ccc(N4CCC(C)CC4)cc2S3(=O)=O)cc1`, the “activity change, negative = inhibition” value is -46.4% (inactive). As to `CC(=O)Nc1ccc(NC(=O)CCN2C(=O)C3CC=CCC3C2=O)cc1` (stereo not drawn), the “activity change, negative = inhibition” value is 4.45% (inactive). Still for that read-out and setting: in the case of `CSc1ccc(C#N)cc1NC(=O)c1ccc(Cl)cc1` it was 4.33% (inactive). Take `CC(=O)c1ccc(NC(=O)C(C)N(C)CC(=O)Nc2ccccc2Cl)cc1` (stereo not drawn): the “activity change, negative = inhibition” value was -0.631% (inactive). On to `C/C(=N\Nc1ncc(Cl)cc1Cl)c1ccc(S(=O)(=O)NCc2ccco2)cc1`, for which the Potency was 16.9 µM (active). `CC1CCCCN1S(=O)(=O)c1ccc(S(=O)(=O)N(CC(=O)Nc2ccccc2)Cc2cccs2)cc1` (stereo not drawn): the “activity change, negative = inhibition” value was 1.69% (inactive). On the same count and under the same terms, the figure for `CC(=O)c1c(Nc2ccccc2)sc(C(=O)c2ccccc2)c1C` is -3.32% (inactive).

Take `CC(=O)c1cccc(CN2CCC(CO)(Cc3ccccc3)CC2)c1`: the “activity change, negative = inhibition” value is 1.15% (inactive). On the same count and under the same terms, in the case of `COc1cc(Cl)c(NC(=O)C(NS(=O)(=O)c2cccs2)C(C)C)c(OC)c1` (stereo not drawn) it was -2.46% (inactive). The same measure, in the same setting: in the case of `CCOC(=O)N1CCC(NC(=O)CCc2ccccc2)CC1` it was 0.99% (inactive). On to `COc1ccccc1-c1cc2nc(C)c(CCC(=O)O)c(C)n2n1`, for which the Potency is 15.1 µM (active). Consider `CCN(CC)C(=O)CSc1nc2cc3c(cc2c(=O)n1CCCC(=O)NCc1ccc2c(c1)OCO2)OCO3`, for which the “activity change, negative = inhibition” value was -12.4% (inactive). For the compound `Oc1ccc2ccccc2c1N=Nc1nccs1`, the Potency was 19 µM (active). `CN1CCN(S(=O)(=O)c2ccc(NC(=O)C3CCCO3)cc2)CC1` (stereo not drawn): the “activity change, negative = inhibition” value was 4.41% (inactive).

With `CCOc1ccc(NC(=O)c2ccccc2NS(C)(=O)=O)cc1`, the Potency is 10.7 µM (active). Regarding `Cn1cc[n+](C)c1COc1ccc(C=O)cc1`, the “activity change, negative = inhibition” value was -0.526% (inactive). On the same count and under the same terms, in the case of `CCc1ccccc1NC(=O)CSc1nnc(-c2ccccc2)c(-c2ccccc2)n1` it was -4.53% (inactive); in that of `Cc1cccc(NC(=O)CSc2nc(-c3ccco3)cc(C(F)(F)F)n2)c1C`, 1.44% (inactive); in that of `Cc1sc2ncnc(SCC(=O)Nc3ccc(CN4CCCC4)cc3)c2c1C`, 4.55% (inactive). `CCCc1nnc(NC(=O)c2cccs2)s1`: the Potency was 16.9 µM (active). Regarding `CCc1ccc(N(CC(=O)NCc2cccnc2)S(=O)(=O)c2ccccc2)cc1`, the Potency was 0.135 µM (active). On to `COc1cccc(OCC(=O)Nc2ccccc2C(N)=O)c1`, for which the Potency was 4.78 µM (active).

Regarding `O=C1/C(=C\c2cccnc2)CN(Cc2ccccc2)C/C1=C\c1cccnc1`, the “activity change, negative = inhibition” value is 0.472% (inactive). Still for that read-out and setting: in the case of `COc1ccc2oc(N)c(C=O)c(=O)c2c1` it was -4.85% (inactive); in that of `N#Cc1c(N)nc2c3c(sc(=N)c2c1N)NC(=O)CC3c1ccccc1Cl` (stereo not drawn), -1.08% (inactive). In the case of `COc1ccc(OC)c(NC(=O)C2CCN(S(=O)(=O)c3ccc(C)cc3)CC2)c1`, the “activity change, negative = inhibition” value is -3.03% (inactive).
